# FEN1 inhibitor: human FEN1 inhibition; P39748; Recombinant FEN1 flap cleavage, fluorescence, 15 min; Potency, µM (doses to about 114 µM), for the others: at the highest dose activity change, negative = inhibition, actives largely listed as inhibitors; 390,000 tested, 0.35% active; further: on the % scale 0 is the no-effect control and ±100 the full control effect; nearly all actives have a fitted effect of over 65% in size
#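 FEN1 at 10 nM preincubated with compounds 15 min at room temperature, then flap DNA substrate added at 50 nM final. Signal read at 0 and 15 min; concentration-response fitted with four-parameter Hill equation.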
# Pol beta inh: inhibitors of human DNA polymerase beta; P06746; Pol beta primer extension/strand displacement, fluorescence kinetic; Potency, µM (doses to about 114 µM), for inactives: at the highest dose activity change, negative = inhibition, most hits filed as inhibitors; 340,000 tested, 1.3% active; AID 485314; further: on the % scale 0 is the no-effect control and ±100 the full control effect
#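 Pol beta (10 nM) and compounds were preincubated 15 min at room temperature, then 50 nM substrate (final) started primer extension/strand displacement. Reads were taken at 0 and 10 min; concentration-response data were fitted to a four-parameter Hill equation.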
# POLH inh: blocks human DNA polymerase eta activity. Q9Y253. recombinant Pol eta, fluorescent DNA replication assay. Potency, µM (series often up to 114 µM), without a hit: at the highest dose activity change, negative = inhibition, usual class: inhibitors. 390,000 tested, 1.2% active; further: on the % scale 0 is the no-effect control and ±100 the full control effect
#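 Pol eta (10 nM) was preincubated with compounds for 15 min at room temperature, after which fluorescent replication substrate (50 nM final) was added to start the reaction. Fluorescence was read kinetically at 0 and 10 min.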
# POLK inh: blocks human DNA polymerase kappa activity. Potency, µM (highest dose often 107 µM), without a hit: top-dose activity, negative = inhibition, hits mostly inhibitors. 400,000 tested, 0.53% active. Q9UBT6. purified Pol kappa, fluorescent DNA synthesis assay, 10 min; further: on the % scale 0 is the no-effect control and ±100 the full control effect
# Target sequence (Q9UBT6 whole entry, looked up): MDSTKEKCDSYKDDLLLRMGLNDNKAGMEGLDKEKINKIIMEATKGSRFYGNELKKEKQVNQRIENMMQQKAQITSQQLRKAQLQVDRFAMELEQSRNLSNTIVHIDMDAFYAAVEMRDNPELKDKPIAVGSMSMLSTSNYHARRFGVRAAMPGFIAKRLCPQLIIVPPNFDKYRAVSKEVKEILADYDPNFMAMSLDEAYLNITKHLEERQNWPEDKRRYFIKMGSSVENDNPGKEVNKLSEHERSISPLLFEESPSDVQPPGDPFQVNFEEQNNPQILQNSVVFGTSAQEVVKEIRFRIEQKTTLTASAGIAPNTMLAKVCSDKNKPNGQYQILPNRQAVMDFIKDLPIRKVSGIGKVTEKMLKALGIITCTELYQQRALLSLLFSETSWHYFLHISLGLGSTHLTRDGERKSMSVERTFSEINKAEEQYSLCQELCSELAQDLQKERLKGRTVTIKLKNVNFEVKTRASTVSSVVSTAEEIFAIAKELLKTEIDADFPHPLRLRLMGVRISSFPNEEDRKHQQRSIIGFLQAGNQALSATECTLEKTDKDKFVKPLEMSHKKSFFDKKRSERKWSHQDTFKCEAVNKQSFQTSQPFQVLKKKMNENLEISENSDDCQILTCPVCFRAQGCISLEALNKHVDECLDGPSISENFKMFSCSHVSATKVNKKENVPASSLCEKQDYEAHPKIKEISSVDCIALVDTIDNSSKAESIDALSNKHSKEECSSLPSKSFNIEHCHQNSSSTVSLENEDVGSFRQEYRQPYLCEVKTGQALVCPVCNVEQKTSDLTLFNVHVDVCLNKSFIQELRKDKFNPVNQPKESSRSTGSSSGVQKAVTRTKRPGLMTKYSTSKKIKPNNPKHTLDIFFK
#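 50 nM final substrate added after 15 min RT preincubation of 10 nM Pol kappa with compound; fluorescence read at 0 and 10 min.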
# WRN helicase inh-1: blocks human WRN helicase | WRN helicase unwinding, fluorescent forked duplex, kinetic | AID 651768 | Potency, µM (doses to about 114 µM), for the others: top-dose activity change, negative = inhibition, usual class: inhibitors | 360,000 tested, 0.46% active; further: on the % scale 0 is the no-effect control and ±100 the full control effect; nearly all actives have a fitted effect of over 55% in size
#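 WRN at 20 nM final was preincubated with compound for 15 min at room temperature; reaction started with 100 nM forked duplex oligonucleotide carrying fluorophore and quencher plus 2 mM ATP (final). Unwinding followed kinetically by red fluorescence (ex 525/em 598 nm).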
# Pol iota inh: inhibitors of human DNA polymerase iota. 390,000 tested, 1% active. Potency, µM (series often up to 115 µM), for the others: at the top dose activity, negative = inhibition, hits mostly inhibitors. Pol iota fluorescent replication assay, 10 min
#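 Pol iota at 10 nM preincubated 15 min with compounds at room temperature; reaction started with fluorescent substrate, 50 nM final. Fluorescence read kinetically at 0 and 10 min; buffer-only wells as negative control.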
# WRN helicase inh-2: WRN helicase inhibition, cherry-pick retest | shares compounds with WRN helicase inh-1 | WRN helicase DNA unwinding, fluorescence kinetic | Potency, µM (doses to about 57.1 µM), for inactives: at the highest dose activity, negative = inhibition, most hits filed as inhibitors | 610 tested, 63% active | AID 720497; further: nearly all actives have a fitted effect of over 65% in size
# TO displacement: counter-screen for WRN helicase inhibitors: DNA binding | 610 tested, 10% active | thiazole orange DNA binding displacement, fluorescence | Potency, µM (highest dose often 57.1 µM), for the others: top-dose activity change, negative = inhibition, most hits filed as inhibitors | shares compounds with WRN helicase inh-1 | AID 720499;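 further: drop in dye fluorescence marks compound binding to DNA; on the % scale 0 is the no-effect control and ±100 the full control effect; nearly all actives have a fitted effect of over 60% in size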
# BLM counter: BLM helicase inhibition, WRN selectivity check; shares compounds with WRN helicase inh-1; Recombinant BLM helicase DNA unwinding, red fluorescence; Potency, µM (highest dose often 57.1 µM), inactives show at the highest dose activity change, negative = inhibition, actives largely listed as inhibitors; 610 tested, 60% active; AID 720503; further: nearly all actives have a fitted effect of over 60% in size
# * = called active by the depositor; ? = inconclusive; / = no result given; [ ] = remark or other dose. An excerpt weighted towards active compounds, which were near 2.4% of everything screened. The call rests on the fitted dose curve; in most records, active means well fitted curve in the direction sought with a large enough effect; inconclusive means small, poorly fitted or top-dose-only effect, or another doubt; inactive means no such curve, though single readings can be large; an effect the other way counts as inactive or inconclusive. Potency means the concentration at half of the fitted maximal effect.
SMILES,FEN1 inhibitor,Pol beta inh,POLH inh,POLK inh,WRN helicase inh-1,Pol iota inh,WRN helicase inh-2,TO displacement,BLM counter
O=c1c2ccccc2nc(/C=C/c2cccnc2)n1Cc1ccccc1,89µM*,39%,?,-9%,32µM*,2.8µM*,-7%,-9%,-29%
O=c1c2ccccc2nc(/C=C/c2ccccc2)n1-c1ccc(O)cc1,-3%,12%,-11%,-5%,-11%,50%,/,/,/
O=C1CC=C2C3CC4N(CCC45c4cc(O)c(O)cc4N1C25)CC3=CCBr (centres undefined),?,/,?,?,28µM*,40µM*,19µM*,-4%,5.4µM*
O=C1NC(=O)N(CC2CCCO2)C(=O)/C1=C/c1cccs1 (centres undefined),?,?,?,?,-15%,?,/,/,/
O=C1NC(=O)C(=Cc2c(Cl)cccc2Cl)C(=O)N1,2%,/,-3%,-21%,35µM*,-1%,0%,-3%,-4%
CCn1c(C)c(C(=O)Nc2ccc(OC)cc2)c2cc(OC)ccc21,18%,3%,-21%,-1%,-4%,9%,/,/,/
O=C(CSc1nnc(NC(=O)c2ccccc2[N+](=O)[O-])s1)NCc1ccco1,11%,-10%,?,-25%,-17%,?,/,/,/
CCOC(=O)N1CCN(/[N+]([O-])=N/Oc2ccc([N+](=O)[O-])cc2[N+](=O)[O-])CC1C (centres undefined),-32%,/,/,-1%,/,?,/,/,/
CN1C(=O)/C(=C\c2ccc(Br)s2)C(=O)NC1=S,?,?,?,-29%,18µM*,?,?,-4%,?
Cc1ccc(OCCOc2cccc(C=C3C(=O)NC(=O)NC3=O)c2)c(C)c1,?,?,-22%,-19%,35µM*,?,?,-23%,27µM*
CCCCN1C(=O)/C(=C/c2ccc(N(C)C)cc2)C(=O)N(Cc2ccco2)C1=O,?,22µM*,40µM*,25µM*,28µM*,?,?,3%,22µM*
O=C(O)Cn1cc(/C=C2\C(=O)NC(=O)N(c3ccc(Br)cc3)C2=O)c2ccccc21,?,22%,?,-17%,?,32µM*,-27%,-4%,17µM*
O=C1C(=Cc2cn(-c3ccccc3)nc2-c2ccc(OCc3ccc(Cl)cc3)cc2)SC(=S)N1CCS(=O)(=O)O,/,/,/,/,14µM*,/,11µM*,?,3.8µM*
COC(=O)COc1ccc(C[C@@H](C)NC[C@H](O)c2cccc(Cl)c2)cc1,/,/,/,9%[60.1 µM],/,/,/,/,/
